Test results reported in PubChem BioAssay (Tox21).
Several values for one entry are separate records, joined by “and”; a condition that tells them apart may be missing. Equal entries are not always repeated. Results filed as inconclusive are left out. Entries that show only a call come without a potency. Activity calls are given as the source filed them. Unless noted, the call rests on the fitted dose curve.

How the values were obtained:
[1] = Nuclear factor erythroid 2-related factor 2/antioxidant responsive element (Nrf2/ARE) small molecule agonists: qHTS cell viability counter screen in human keratinocytes (AID 1919968; active means well fitted curve in the direction sought with a large enough effect in the repeat runs; an effect the other way counts as inactive or inconclusive; further: nearly all actives have a fitted effect of over 55% in size; further: potency means the concentration at half of the fitted maximal effect)
Outline: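 KeratinoSens cells (HaCaT keratinocytes stably carrying an ARE-luciferase reporter) were seeded at 1,500 cells/well and rested 5 h at 37 C/5% CO2. They were then exposed to compounds in DMSO for 23 h. Viability was read by CellTiter-Fluor fluorescence after 1 h.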

[2] = Nuclear factor erythroid 2-related factor 2/antioxidant responsive element (Nrf2/ARE) small molecule agonists: luciferase reporter gene qHTS assay in human keratinocytes (AID 1919969); further: nearly all actives have a fitted effect of over 35% in size; further: potency means the concentration at half of the fitted maximal effect
[3] = biological target: KiSS-1 receptor (Homo sapiens) (UniProt Q969F8); assay: Human kisspeptin (KISS1R) small molecule agonists, calcium flux assay in KISS1R-HEK293 cells (AID 1920064; active means well fitted curve in the direction sought with a large enough effect in the repeat runs; an effect the other way counts as inactive or inconclusive)
Outline: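 HEK293 cells stably expressing human KISS1R were plated 18 h at 37 °C, loaded with calcium dye for 1 h at 37 °C, then given compound by pin tool. Fluorescence (Ex/Em 480/540) was read kinetically for 3 min.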

[4] = G protein-coupled receptor (GPCR) small molecule agonists, calcium flux assay: HEK293 wild type cell line counter screen (AID 1920065)
Outline: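 Cells were plated and cultured 18 h at 37 C/5% CO2, then loaded with calcium dye for 1 h at 37 C. Compounds in DMSO were pin-transferred in agonist mode, and fluorescence (Ex/Em 480/540) was read kinetically for 3 min at 1 s intervals.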

[5] = p53 small molecule agonists, cell-based qHTS assay with human liver microsomes (AID 1963577)
Outline: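 Fluorescence of the beta-lactamase reporter in p53RE-bla cells, detected with LiveBLAzer substrate (2 h, room temperature, dark), served as the read-out after 16 h compound exposure at 37 C with human liver microsomes and NADPH, each 0.5 mg/mL final.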

[6] = p53 small molecule agonists, cell-based qHTS assay with rat liver microsomes (AID 1963578)
Outline: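 Cells carrying a p53 response element–beta-lactamase reporter were plated and rested 5 h, then dosed with compound in DMSO plus rat liver microsomes and NADPH, each at 0.5 mg/mL final. After 16 h at 37 C, LiveBLAzer substrate was added for 2 h.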

[7] = p53 small molecule agonists, cell-based qHTS assay with human liver microsomes: qHTS cell viability counter screen (AID 1963579); further: nearly all actives have a fitted effect of over 45% in size
Outline: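 Cytotoxicity counter screen: p53RE-bla, 4,000 cells/well; 5 h settle, 37 C/5% CO2; cpd + HLM 0.5 mg/mL + NADPH 0.5 mg/mL (final); 16 h, 37 C; CellTiter-Glo, 30 min RT, luminescence.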

[8] = p53 small molecule agonists, cell-based qHTS assay with rat liver microsomes: qHTS cell viability counter screen (AID 1963580); further: nearly all actives have a fitted effect of over 45% in size
Outline: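 p53RE-bla HCT-116 cells (4,000/well) rested 5 h at 37 C, then given Tox21 compounds in DMSO with rat liver microsomes (0.5 mg/mL final) plus NADPH (0.5 mg/mL final) for 16 h at 37 C. Viability read by CellTiter-Glo luminescence after 30 min at room temperature.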

[9] = p53 small molecule agonists, cell-based qHTS assay: qHTS cell viability counter screen (AID 1963581); further: nearly all actives have a fitted effect of over 45% in size
Outline: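 p53RE-bla HCT-116 cells were exposed to compounds for 16 h at 37 C; after the beta-lactamase FRET read in the same wells, CellTiter-Glo was added and luminescence (intracellular ATP) read after 30 min at room temperature.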

[10] = p53 small molecule agonists, cell-based qHTS assay (AID 1963582; active means well fitted activation curve with a large enough effect in the signal ratio in the repeat runs, not every such curve was filed as active; the % refers to the signal ratio; further: potency means the concentration at half of the fitted maximal effect)
Outline: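 p53RE-bla beta-lactamase reporter cells rested 5 h at 37 C/5% CO2, then received compounds in DMSO by pin transfer and were incubated 16 h at 37 C. LiveBLAzer B/G FRET substrate was loaded for 2 h at room temperature before fluorescence reading.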

[11] = biological target: 5-hydroxytryptamine receptor 2A (Homo sapiens) (UniProt P28223); assay: 5-hydroxytryptamine receptor 2A (HTR2A) small molecule antagonists, cell-based qHTS assay (AID 1963586); further: nearly all actives have a fitted effect of over 45% in size
Outline: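 Antagonist-mode intracellular calcium assay: DOI (4 nM) added after 5 min compound pre-incubation at room temperature to dye-loaded HTR2A-CHO cells. Fluorescence followed for 3 min, sampled every second.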

[12] = biological target: 5-hydroxytryptamine receptor 2A (Homo sapiens) (UniProt P28223); assay: 5-hydroxytryptamine receptor 2A (HTR2A) small molecule agonists, cell-based qHTS assay (AID 1963587); further: nearly all actives have a fitted effect of over 30% in size
Outline: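 HTR2A-CHO cells, plated 18 h at 37 C/5% CO2, dye-loaded 1 h at 37 C; compounds in DMSO added by pin tool (agonist mode). Intracellular calcium flux read as kinetic fluorescence on FDSS over 2 min at 1 s intervals.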

[13] = biological target: Muscarinic acetylcholine receptor M1 (Homo sapiens) (UniProt P11229); assay: Cholinergic receptor muscarinic 1 (CHRM1) small molecule antagonists, cell-based qHTS assay (AID 1963588); further: nearly all actives have a fitted effect of over 40% in size
Outline: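 CHRM1-CHO calcium-flux assay, antagonist mode. Cells were seeded 18 h, dye-loaded 1 h at 37 C and given compound for 5 min at RT, then acetylcholine was added at 50nM. FDSS fluorescence was read 3 min; 15 concentrations, three runs.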

[14] = biological target: Muscarinic acetylcholine receptor M1 (Homo sapiens) (UniProt P11229); assay: Cholinergic receptor muscarinic 1 (CHRM1) small molecule agonists, cell-based qHTS assay (AID 1963589); further: nearly all actives have a fitted effect of over 35% in size
Outline: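 CHO cells stably expressing human CHRM1, seeded 18 h at 37 C/5% CO2, dye-loaded 1 h at 37 C, then given compound in agonist mode; intracellular calcium fluorescence read kinetically at 1 s intervals. Fifteen concentrations, three independent runs.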

[15] = cAMP Responsive Elements (CRE) small molecule agonists, cell-based qHTS assay (AID 1963590)
Outline: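 CRE-bla HEK 293T cells in DMEM with 10% dialyzed FBS, NEAA, pyruvate and 25 mM HEPES were plated 18 h at 37 C/5% CO2, then exposed to compounds in DMSO for 3 h before LiveBLAzer B/G FRET substrate addition.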

[16] = cAMP Responsive Elements (CRE) small molecule antagonists, cell-based qHTS assay (AID 1963591; active means well fitted inhibition curve with a large enough effect in the signal ratio in the repeat runs, not every such curve was filed as active; the % refers to the signal ratio; further: potency means the concentration at half of the fitted maximal effect)
Outline: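 CRE-bla HEK293T cells were plated 18 h at 37 °C/5% CO2, pinned with compound in DMSO, then stimulated with NKH477 at 0.25 uM final for 3 h. LiveBLAzer B/G FRET substrate was added and plates incubated 2 h at room temperature.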

[17] = biological target: Beta-2 adrenergic receptor (Homo sapiens) (UniProt P07550); assay: Adrenergic beta2 receptor (ADRB2) small molecule antagonists, cell-based qHTS assay (AID 1963592); further: series mostly up to about 92 µM; nearly all actives have a fitted effect of over 50% in size
Outline: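 Cells (CHO, stable ADRB2 overexpression) incubated 18-20hr at 37C; compounds added from DMSO; agonist mix (1nM isoproterenol, 100uM IBMX, 25uM Ro-20-1724) added; 0.5hr RT; d2-cAMP and anti-cAMP-cryptate added; 1hr RT; 665/615 nm read.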

[18] = biological target: D(2) dopamine receptor (Homo sapiens) (UniProt P14416); assay: Dopamine D2 receptor (DRD2) small molecule agonists, cell-based qHTS assay (AID 1963594); further: nearly all actives have a fitted effect of over 35% in size
Outline: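 HEK293 cells stably expressing DRD2 were cultured 24 h at 37 C, then given Ro20-1724 (0.1 mM final) and compounds for 10 min at room temperature. NKH477 (200nM) was then added for 30 min. cAMP was read by HTRF.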

[19] = biological target: Beta-2 adrenergic receptor (Homo sapiens) (UniProt P07550); assay: Adrenergic beta2 receptor (ADRB2) small molecule agonists, cell-based qHTS assay (AID 1963593);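 further: CHO cells stably overexpressing human ADRB2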
Outline: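 CHO cells stably over-expressing ADRB2 were plated overnight at 37C, then dosed with compounds plus a stimulation mix containing 100uM IBMX and 25uM Ro-20-1724 for 0.5hr at room temperature. cAMP was measured by HTRF competition, 1hr.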

[20] = biological target: D(2) dopamine receptor (Homo sapiens) (UniProt P14416); assay: Dopamine D2 receptor (DRD2) small molecule antagonists, cell-based qHTS assay (AID 1963595; active means well fitted inhibition curve with a large enough effect in the signal ratio in the repeat runs, with a control signal flat; the % refers to the signal ratio)
Outline: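 Antagonism was scored as restored cAMP in HEK293-DRD2 cells. These cells were stimulated with 200 nM NKH477 and 12 nM quinpirole for 30 min at room temperature, in the presence of 0.1 mM Ro20-1724.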

Sequence of 5-hydroxytryptamine receptor 2A (Homo sapiens) (P28223 whole entry, looked up): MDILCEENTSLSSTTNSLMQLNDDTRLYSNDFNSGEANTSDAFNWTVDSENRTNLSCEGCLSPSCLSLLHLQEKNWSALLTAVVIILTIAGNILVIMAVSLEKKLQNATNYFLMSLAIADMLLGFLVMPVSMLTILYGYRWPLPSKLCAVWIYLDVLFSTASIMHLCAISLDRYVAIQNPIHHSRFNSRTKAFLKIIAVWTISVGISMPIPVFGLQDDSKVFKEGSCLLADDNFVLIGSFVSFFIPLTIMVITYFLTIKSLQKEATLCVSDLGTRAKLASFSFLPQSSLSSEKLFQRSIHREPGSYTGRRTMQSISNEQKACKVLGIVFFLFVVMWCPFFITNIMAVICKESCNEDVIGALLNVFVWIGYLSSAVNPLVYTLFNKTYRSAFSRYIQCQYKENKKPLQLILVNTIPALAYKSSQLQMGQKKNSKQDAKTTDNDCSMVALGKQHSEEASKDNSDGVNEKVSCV
Sequence of Beta-2 adrenergic receptor (Homo sapiens) (P07550 whole entry, looked up): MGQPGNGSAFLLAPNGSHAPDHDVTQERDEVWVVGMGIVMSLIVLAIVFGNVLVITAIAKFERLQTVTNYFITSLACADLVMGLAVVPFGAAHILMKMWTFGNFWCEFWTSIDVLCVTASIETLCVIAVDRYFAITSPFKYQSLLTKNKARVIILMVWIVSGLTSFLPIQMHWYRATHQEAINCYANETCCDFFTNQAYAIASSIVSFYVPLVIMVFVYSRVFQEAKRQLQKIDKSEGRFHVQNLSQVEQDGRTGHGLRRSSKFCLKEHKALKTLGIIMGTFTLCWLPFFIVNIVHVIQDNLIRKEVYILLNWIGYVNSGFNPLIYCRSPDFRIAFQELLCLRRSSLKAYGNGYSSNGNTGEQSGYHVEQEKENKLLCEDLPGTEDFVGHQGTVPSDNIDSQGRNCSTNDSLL
Sequence of KiSS-1 receptor (Homo sapiens) (Q969F8 whole entry, looked up): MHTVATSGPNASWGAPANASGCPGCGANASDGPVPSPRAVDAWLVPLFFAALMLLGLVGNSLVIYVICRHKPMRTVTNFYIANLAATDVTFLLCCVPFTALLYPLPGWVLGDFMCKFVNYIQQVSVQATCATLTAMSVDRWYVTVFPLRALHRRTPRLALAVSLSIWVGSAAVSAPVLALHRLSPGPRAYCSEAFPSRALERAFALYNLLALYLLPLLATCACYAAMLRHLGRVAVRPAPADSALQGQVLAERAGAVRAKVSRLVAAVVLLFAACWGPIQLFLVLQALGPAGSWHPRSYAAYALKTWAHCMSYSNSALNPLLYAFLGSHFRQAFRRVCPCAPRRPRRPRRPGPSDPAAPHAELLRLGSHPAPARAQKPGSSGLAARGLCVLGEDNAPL
Sequence of Muscarinic acetylcholine receptor M1 (Homo sapiens) (P11229 whole entry, looked up): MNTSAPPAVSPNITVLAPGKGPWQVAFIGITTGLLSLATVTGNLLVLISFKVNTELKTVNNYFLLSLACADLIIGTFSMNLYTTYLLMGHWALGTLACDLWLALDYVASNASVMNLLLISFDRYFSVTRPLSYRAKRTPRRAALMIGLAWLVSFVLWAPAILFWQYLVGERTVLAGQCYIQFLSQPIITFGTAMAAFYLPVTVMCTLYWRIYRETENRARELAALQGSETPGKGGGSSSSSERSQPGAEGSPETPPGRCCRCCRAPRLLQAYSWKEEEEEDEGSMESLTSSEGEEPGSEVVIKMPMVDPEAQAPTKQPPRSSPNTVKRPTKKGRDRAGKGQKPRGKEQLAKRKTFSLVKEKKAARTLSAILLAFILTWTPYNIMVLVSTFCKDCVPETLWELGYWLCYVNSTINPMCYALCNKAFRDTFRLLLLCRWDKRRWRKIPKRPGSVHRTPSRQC
Sequence of D(2) dopamine receptor (Homo sapiens) (P14416 whole entry, looked up): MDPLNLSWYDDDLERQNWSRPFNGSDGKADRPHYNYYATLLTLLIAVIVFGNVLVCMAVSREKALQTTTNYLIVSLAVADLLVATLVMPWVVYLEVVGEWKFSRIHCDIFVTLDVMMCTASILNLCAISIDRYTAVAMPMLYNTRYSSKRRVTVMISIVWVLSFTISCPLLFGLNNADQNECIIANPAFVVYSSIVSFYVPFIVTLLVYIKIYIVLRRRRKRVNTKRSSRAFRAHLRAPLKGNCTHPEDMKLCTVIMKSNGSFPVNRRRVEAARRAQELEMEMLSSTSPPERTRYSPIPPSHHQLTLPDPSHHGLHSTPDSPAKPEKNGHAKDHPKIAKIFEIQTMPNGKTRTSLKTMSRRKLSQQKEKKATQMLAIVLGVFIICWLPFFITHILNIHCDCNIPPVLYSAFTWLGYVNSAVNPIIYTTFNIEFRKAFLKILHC

Row | SMILES | Potency [1] | Potency [2] | Potency [3] | Potency [4] | Potency [5] | Potency [6] | Potency [7] | Potency [8] | Potency [9] | Potency [10] | Potency [11] | Potency [12] | Potency [13] | Potency [14] | Potency [15] | Potency [16] | Potency [17] | Potency [18] | Potency [19] | Potency [20]
1 | CCCCCCCCCOCC1CO1 (stereo unspecified) | inactive | inactive | inactive | inactive | inactive | inactive | inactive | inactive | inactive | inactive | inactive | inactive | inactive | inactive | inactive | inactive | inactive | inactive |  | 
2 | Cn1cnc2c(F)c(Nc3ccc(Br)cc3Cl)c(C(=O)NOCCO)cc21 | inactive | inactive | inactive | inactive | inactive | inactive | inactive | inactive | inactive | inactive | inactive | inactive | inactive | inactive | inactive | inactive | inactive | inactive | inactive | 
3 | Cc1ncsc1CCO | inactive | inactive | inactive | inactive | inactive | inactive | inactive | inactive | inactive | inactive | inactive | inactive | inactive | inactive | inactive | inactive |  | inactive | inactive | 
4 | CN(C)/N=N/c1nc[nH]c1C(N)=O | inactive | inactive |  | inactive |  |  | inactive | inactive | inactive |  |  |  |  |  | inactive | inactive | inactive | inactive | inactive | inactive
5 | [Cl][Dy]([Cl])[Cl] | inactive | inactive |  |  | inactive | inactive | inactive | inactive | inactive | inactive | inactive | inactive | inactive |  |  | inactive | inactive | inactive | inactive | 
6 | Cc1cc(C)cc(N)c1 | inactive | inactive | inactive | inactive | inactive | inactive | inactive | inactive | inactive | inactive | inactive | inactive | inactive | inactive | inactive | inactive | inactive | inactive | inactive | inactive
7 | CC(C)CC(O)CC(C)C | inactive | inactive | inactive | inactive | inactive | inactive | inactive | inactive | inactive | inactive | inactive | inactive | inactive | inactive | inactive | inactive | inactive | inactive | inactive | inactive
8 | C=COCCCC | inactive | inactive | inactive | inactive | inactive | inactive | inactive | inactive | inactive | inactive | inactive | inactive | inactive | inactive | inactive | inactive | inactive | inactive | inactive | inactive
9 | C[N+](C)(CCOc1ccccc1)Cc1cccs1 | inactive | inactive | inactive | inactive | inactive | inactive | inactive | inactive | inactive | inactive | inactive | inactive | inactive | inactive | inactive | inactive | inactive | inactive | inactive | inactive
10 | CC(C)CCCCCCCCCCCCCCC(=O)O | inactive | inactive |  |  | inactive | inactive |  | inactive | inactive | inactive | inactive | inactive |  | inactive | inactive | inactive | inactive | inactive | inactive | inactive
11 | CCCCc1ccc2cccc(S(=O)(=O)O)c2c1 | inactive | inactive | inactive | inactive | inactive | inactive | inactive | inactive | inactive | inactive |  | inactive | inactive | inactive | inactive |  | inactive | inactive | inactive | inactive
12 | COc1cccc2c1C(=O)c1c(O)c3c(c(O)c1C2=O)C[C@@](O)(C(=O)CO)C[C@@H]3O[C@H]1C[C@H](N)[C@H](O)[C@H](C)O1 | 7.5 µM (active) | 2.73 µM (active) and 6.68 µM (active) | inactive | inactive | inactive | inactive | inactive |  | inactive | 0.457 µM (active) |  |  |  |  | inactive | 26.6 µM (active) |  |  |  | 
13 | CC(C)(O)C#CC(C)(C)O | inactive | inactive | inactive | inactive | inactive | inactive | inactive | inactive | inactive | inactive | inactive | inactive | inactive | inactive | inactive |  | inactive |  |  | inactive
14 | CCCCCCc1ccc(-c2ccc(C#N)cc2)cc1 | inactive | 13.4 µM (active) | inactive | inactive | inactive | inactive | inactive | inactive | inactive | inactive | inactive | inactive | inactive |  | inactive | inactive | inactive | inactive | inactive | 
15 | CN(C)c1ccc(C(=N)c2ccc(N(C)C)cc2)cc1 | 24 µM (active) and 23.4 µM (active) | 60.4 µM (active) and 52.4 µM (active) | inactive | inactive | inactive |  | inactive | inactive | inactive |  | inactive | inactive |  | inactive |  | inactive | inactive | inactive | inactive | 
16 | O=C(Nc1ccc([N+](=O)[O-])cc1)Nc1ccc([N+](=O)[O-])cc1 (tested in a mixture with another compound) | inactive | inactive | inactive | inactive | inactive | inactive | inactive | inactive | inactive | inactive |  | inactive | inactive | inactive | inactive | inactive | inactive | inactive | inactive | inactive
